In PubChem BioAssay (NCATS) one finds Potency data, which are given here for 33 compounds.

Unmarked numbers belong to inactive results. Records with an inconclusive call do not appear. Activity calls are given as the source filed them. Unless noted, the call rests on the fitted dose curve; in most records, active means well fitted curve in the direction sought with a large enough effect; inconclusive means small, poorly fitted or top-dose-only effect, or another doubt; inactive means no such curve, though single readings can be large; an effect the other way counts as inactive or inconclusive.

The target of test [1] is Cytochrome P450 1A2 (Homo sapiens) (UniProt P05177). In words: p450-cyp1a2 (AID 410; calls by dose curve; further: potency means the concentration at half of the fitted maximal effect). The gist of the method:
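Human CYP1A2 (20nM) demethylated Luciferin-ME at its Km (100uM) in 100mM KPO4. After 10 min compound preincubation, NADPH regeneration ran the reaction 60 min at room temperature. Luciferin was read by luminescence, normalized to 57 uM furafylline.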

Test [2] has as its target Mitogen-activated protein kinase 10 (Mus musculus) (UniProt Q61831). In words: JNK3 AlphaScreen Assay (AID 530; active means well fitted curve in either direction with a large enough effect, not every such curve was filed as active;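 further: kinase came from lysate of stimulated human HepG2 cells; signal reports phosphorylation of biotinylated GST-cJun 1-79 at Ser73 with 10 µM ATP; series mostly up to about 57 µM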). The essentials:
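Room-temperature AlphaScreen kinase assay; pre-activated HepG2 lysate as JNK3 source, biotin-GST-cJun(1-79) substrate, 10 uM ATP, compound 15 min preincubation.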
(In general: Bead proximity is the source of the signal in Alpha formats.)

In test [3] the target is 3',5'-cyclic-AMP phosphodiesterase 4B (Homo sapiens) (UniProt Q07343). The experiment in a line: qHTS Assay for Inhibitors of PDE-IV (AID 607; active means well fitted activation curve with a large enough effect in the main read-out, with a control signal flat, not every such curve was filed as active). The gist of the method:
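The readout is membrane depolarisation from a cAMP-sensing CNG channel, detected with a potential dye at ex 535/em 590. Cells were HEK293-derived (endogenous PDE-IV) at 1000 cells/well, titrated up to 22.9 uM final.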
A general note: In qHTS, concentration-response curves come from the screen itself.

Test [4] addresses Cytochrome P450 2C9 (Homo sapiens) (UniProt P11712). The experiment in a line: qHTS Assay for Inhibitors and Substrates of Cytochrome P450 2C9 (AID 883). Further: nearly all actives have a fitted effect of over 60% in size. Further: potency means the concentration at half of the fitted maximal effect. The essentials: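 Luminescent read-out of deoxyluciferin hydroxylation, normalized to 57uM sulphaphenazole (AC100). Reaction: 10nM enzyme, 100uM Luciferin-H (equal to KM), 25mM KPO4, 10 min compound preincubation, then 60 min with NADPH regeneration, both at 37C.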

In test [5] the target is Cytochrome P450 3A4 (Homo sapiens) (UniProt P08684). The experiment in a line: qHTS Assay for Inhibitors and Substrates of Cytochrome P450 3A4 (AID 884). Further: potency means the concentration at half of the fitted maximal effect; nearly all actives have a fitted effect of over 50% in size. The gist of the method:
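20 nM human CYP3A4 with 25 uM Luciferin-PPXE (at KM) in 200 mM KPO4, preincubated 10 min with compound; NADPH regeneration started a 60 min RT reaction. Luciferin detected by luminescence, normalized to 57 uM ketoconazole as full inhibition.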

The target is the same in test [6]. The experiment in a line: qHTS Assay for Activators of Cytochrome P450 3A4 (AID 885). Further: nearly all actives have a fitted effect of over 65% in size. The essentials: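 Steps: enzyme/substrate mix dispensed; compound added, 10 min RT; NADPH regeneration solution added, 60 min RT; luciferin detection buffer stops reaction; 20 min later luminescence measured.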
For test [7], the target named is Cytochrome P450 2D6 (Homo sapiens) (UniProt P10635). The experiment in a line: qHTS Assay for Inhibitors and Substrates of Cytochrome P450 2D6 (AID 891). Further: nearly all actives have a fitted effect of over 60% in size. Further: potency means the concentration at half of the fitted maximal effect. The essentials:
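Human CYP2D6 (5 nM) with 30 uM Luciferin-ME EGE (at Km) in 100 mM KPO4, compound preincubated 10 min, then NADPH regeneration system for 60 min at room temperature. Luciferin read by luminescence; normalized to 1.43 uM quinidine.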

Test [8] concerns the target Cytochrome P450 2C19 (Homo sapiens) (UniProt P33261). The experiment in a line: qHTS Assay for Inhibitors and Substrates of Cytochrome P450 2C19 (AID 899). Further: nearly all actives have a fitted effect of over 60% in size. Further: potency means the concentration at half of the fitted maximal effect. The essentials: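 Luminescence readout of luciferin formed from 10uM Luciferin-H EGE (KM level) by 5 nM CYP2C19 in 50mM KPO4. 60 min NADPH-driven reaction at 37C after 10 min compound preincubation; data scaled to 57uM ketoconazole inhibition.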

Chain of Cytochrome P450 2C9 (Homo sapiens) (P11712 whole entry, looked up): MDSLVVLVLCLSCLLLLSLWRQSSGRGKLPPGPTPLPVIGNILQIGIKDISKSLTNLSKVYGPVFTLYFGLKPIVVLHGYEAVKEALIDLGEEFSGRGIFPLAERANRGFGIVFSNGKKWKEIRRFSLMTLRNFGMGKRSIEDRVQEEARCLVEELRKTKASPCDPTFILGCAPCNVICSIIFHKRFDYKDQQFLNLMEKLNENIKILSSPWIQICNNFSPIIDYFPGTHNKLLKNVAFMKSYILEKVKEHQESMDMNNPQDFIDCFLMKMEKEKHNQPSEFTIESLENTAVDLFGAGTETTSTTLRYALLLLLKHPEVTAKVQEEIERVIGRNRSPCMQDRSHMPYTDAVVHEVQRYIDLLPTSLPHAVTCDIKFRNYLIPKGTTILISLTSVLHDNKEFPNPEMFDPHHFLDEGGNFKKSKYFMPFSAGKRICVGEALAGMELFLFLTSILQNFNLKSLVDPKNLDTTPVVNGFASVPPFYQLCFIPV
Chain of Cytochrome P450 2D6 (Homo sapiens) (P10635 whole entry, looked up): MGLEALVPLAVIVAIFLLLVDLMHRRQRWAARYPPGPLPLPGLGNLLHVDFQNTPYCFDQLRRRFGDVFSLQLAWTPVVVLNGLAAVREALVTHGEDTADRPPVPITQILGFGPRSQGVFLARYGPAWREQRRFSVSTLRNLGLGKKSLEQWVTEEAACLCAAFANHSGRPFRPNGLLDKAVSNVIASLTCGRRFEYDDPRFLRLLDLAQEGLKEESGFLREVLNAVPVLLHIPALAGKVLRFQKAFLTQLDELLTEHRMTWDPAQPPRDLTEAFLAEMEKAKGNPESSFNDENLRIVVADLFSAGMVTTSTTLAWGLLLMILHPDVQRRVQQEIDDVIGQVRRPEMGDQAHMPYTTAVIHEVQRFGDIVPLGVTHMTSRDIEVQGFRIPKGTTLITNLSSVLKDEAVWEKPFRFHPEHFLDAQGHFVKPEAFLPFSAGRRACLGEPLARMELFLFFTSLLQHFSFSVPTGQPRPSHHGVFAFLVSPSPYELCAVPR
Chain of Cytochrome P450 1A2 (Homo sapiens) (P05177 whole entry, looked up): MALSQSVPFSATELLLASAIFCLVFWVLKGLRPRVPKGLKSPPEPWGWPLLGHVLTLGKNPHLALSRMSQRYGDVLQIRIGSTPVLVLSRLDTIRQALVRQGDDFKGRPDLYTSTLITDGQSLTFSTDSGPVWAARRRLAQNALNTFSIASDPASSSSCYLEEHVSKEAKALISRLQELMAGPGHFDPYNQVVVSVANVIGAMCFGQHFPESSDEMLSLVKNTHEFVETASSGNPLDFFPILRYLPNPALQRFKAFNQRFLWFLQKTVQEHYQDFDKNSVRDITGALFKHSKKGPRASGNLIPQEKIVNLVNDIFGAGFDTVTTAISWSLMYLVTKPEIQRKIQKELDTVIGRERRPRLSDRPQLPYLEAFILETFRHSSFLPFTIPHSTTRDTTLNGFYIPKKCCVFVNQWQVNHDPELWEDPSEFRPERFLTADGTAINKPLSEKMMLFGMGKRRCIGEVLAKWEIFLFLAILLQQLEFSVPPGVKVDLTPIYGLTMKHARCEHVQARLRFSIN
Chain of Cytochrome P450 2C19 (Homo sapiens) (P33261 whole entry, looked up): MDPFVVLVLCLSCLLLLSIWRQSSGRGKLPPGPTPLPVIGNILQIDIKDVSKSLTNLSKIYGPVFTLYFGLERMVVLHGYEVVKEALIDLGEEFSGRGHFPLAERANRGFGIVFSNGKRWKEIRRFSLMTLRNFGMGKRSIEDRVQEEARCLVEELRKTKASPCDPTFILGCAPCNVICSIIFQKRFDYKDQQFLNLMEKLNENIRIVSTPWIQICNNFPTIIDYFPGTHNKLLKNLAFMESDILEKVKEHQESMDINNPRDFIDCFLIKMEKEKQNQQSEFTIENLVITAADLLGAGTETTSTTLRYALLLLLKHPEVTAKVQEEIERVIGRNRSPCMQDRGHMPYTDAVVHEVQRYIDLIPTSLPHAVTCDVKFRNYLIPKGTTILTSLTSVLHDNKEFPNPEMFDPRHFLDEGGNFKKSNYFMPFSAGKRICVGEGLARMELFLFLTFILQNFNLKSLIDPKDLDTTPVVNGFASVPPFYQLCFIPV
Chain of Cytochrome P450 3A4 (Homo sapiens) (P08684 whole entry, looked up): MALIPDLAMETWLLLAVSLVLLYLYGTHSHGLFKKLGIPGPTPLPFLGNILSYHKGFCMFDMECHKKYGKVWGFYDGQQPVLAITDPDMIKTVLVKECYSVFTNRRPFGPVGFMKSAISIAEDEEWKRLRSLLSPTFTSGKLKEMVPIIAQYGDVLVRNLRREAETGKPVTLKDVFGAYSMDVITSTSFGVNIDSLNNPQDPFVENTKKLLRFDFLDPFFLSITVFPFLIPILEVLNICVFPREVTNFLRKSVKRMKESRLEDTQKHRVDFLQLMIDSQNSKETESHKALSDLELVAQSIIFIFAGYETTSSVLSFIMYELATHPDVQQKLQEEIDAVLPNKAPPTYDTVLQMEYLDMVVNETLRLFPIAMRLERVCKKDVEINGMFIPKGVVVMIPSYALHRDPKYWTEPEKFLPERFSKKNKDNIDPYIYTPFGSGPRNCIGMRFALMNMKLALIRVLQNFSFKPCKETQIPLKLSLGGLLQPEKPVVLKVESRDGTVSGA
Chain of 3',5'-cyclic-AMP phosphodiesterase 4B (Homo sapiens) (Q07343 whole entry, looked up): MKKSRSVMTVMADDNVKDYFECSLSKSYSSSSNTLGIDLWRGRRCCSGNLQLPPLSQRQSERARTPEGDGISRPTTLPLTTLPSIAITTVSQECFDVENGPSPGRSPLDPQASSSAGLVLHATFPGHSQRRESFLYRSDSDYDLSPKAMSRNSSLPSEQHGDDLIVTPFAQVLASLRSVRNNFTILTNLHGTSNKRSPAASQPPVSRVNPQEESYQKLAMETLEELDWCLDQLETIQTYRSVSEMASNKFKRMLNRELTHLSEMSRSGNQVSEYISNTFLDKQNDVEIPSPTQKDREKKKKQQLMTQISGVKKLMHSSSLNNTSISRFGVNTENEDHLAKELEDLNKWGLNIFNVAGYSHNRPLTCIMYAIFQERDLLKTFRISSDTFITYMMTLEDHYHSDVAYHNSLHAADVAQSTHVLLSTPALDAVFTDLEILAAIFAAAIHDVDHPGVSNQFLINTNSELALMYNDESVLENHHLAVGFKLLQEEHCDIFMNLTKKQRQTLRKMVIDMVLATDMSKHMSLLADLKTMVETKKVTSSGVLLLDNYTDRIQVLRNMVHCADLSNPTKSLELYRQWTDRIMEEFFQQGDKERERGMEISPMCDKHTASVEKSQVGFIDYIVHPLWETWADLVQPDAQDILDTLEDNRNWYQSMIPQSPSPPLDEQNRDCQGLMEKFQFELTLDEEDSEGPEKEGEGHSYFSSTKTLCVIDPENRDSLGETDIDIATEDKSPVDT

Turning to `C[C@@H](C(=O)Nc1ccc2ccccc2c1)[C@H]1C[C@]1(C)[C@H](NC(=O)OCc1ccccc1)c1ccccc1`, the Potency is 3.98 µM (active) in test [1], 1.58 µM (active) in test [4] and 2.51 µM (active) in test [5]. The Potency entry in test [2], in test [3] and in test [6] was “inactive” in each case.

Regarding `COC(=O)c1ccc(C#CC(NP(=O)(c2ccccc2)c2ccccc2)c2ccccc2)cc1` (configuration not stated), the Potency in test [1] was 20 µM (active). For the same compound, the Potency result in test [2] was “inactive”.

Take `COC(=O)[C@@]1(Cc2ccc(F)cc2)[C@H]2c3cc(C(=O)N4CCCC4)n(Cc4cccc5ccccc45)c3C[C@H]2CN1C(=O)c1ccccc1`: the values for the Potency in test [1], in test [4] and in test [5] were 15.8 µM (active), 1.58 µM (active) and 2 µM (active), respectively. Also, the Potency result in test [2], in test [3] and in test [6] was “inactive” in each case.

As for `CC1=C(C(=O)OCc2ccccc2)C(c2ccccc2)NC(=O)N1CCCCCC(=O)O` (configuration not stated), the Potency in test [1] was 20 µM (active). In addition, the Potency result in test [2] and in test [3] was “inactive” throughout.

On to `Cc1cc(C(=O)N[C@H](c2ccccc2)[C@@]2(C)C[C@@H]2[C@@H](C)C(=O)Nc2ccc3ccccc3c2)n(C)n1`, for which the Potency is 20 µM (active) in test [1], 7.94 µM (active) in test [4], 0.794 µM (active) in test [5] and 39.8 nM (active) in test [7]. Besides, the Potency entry in test [2], in test [3] and in test [6] was “inactive” in each case.

Consider `COC(=O)[C@@]1(Cc2ccc(F)cc2)[C@H]2c3cc(C(=O)N4CCCC4)n(CCO)c3C[C@H]2CN1C(=O)c1ccccc1`, for which, in test [1], the Potency was 25.1 µM (active). Further, the Potency entry in test [2] and in test [3] was “inactive” in each case.

Turning to `COC(=O)[C@@]1(Cc2ccccc2)[C@H]2c3cc(C(=O)N4CCCC4)n(Cc4ccc(C(F)(F)F)nc4)c3C[C@H]2CN1C(=O)c1ccccc1`, the Potency entry in test [1], in test [2], in test [3] and in test [6] was “inactive” each time. Further, the Potency was 5.01 µM (active) in test [4] and 3.16 µM (active) in test [5].

In the case of `CCCC/C=C/C(NC(=O)c1ccc(-c2ccccc2)cc1)c1ccccc1` (configuration not stated), the Potency in test [1] was 15.8 µM (active). In addition, the Potency result in test [2] and in test [3] was “inactive” in each case.

For `C[C@@]1(C(NC(=O)c2ccc(-c3ccccc3)cc2)c2ccc(Cl)cc2)C[C@H]1C1CCCCC1` (some centres not stated), the Potency entry in test [1], in test [2] and in test [3] was “inactive” in each case.

With `CCc1c2c(nc3cccc(OC)c13)OC(CC)C2` (configuration not stated), the Potency in test [1] was 2 µM (active). The Potency entry in test [2] and in test [3] was “inactive” each time.

Turning to `COCCn1c(C(=O)N2CCCC2)cc2c1C[C@H]1CN(C(=O)c3ccccc3)[C@@](Cc3ccc(F)cc3)(C(=O)OC)[C@@H]21`, the Potency in test [1] is 31.6 µM (active). The Potency entry in test [2] and in test [3] was “inactive” throughout.

On to `COC(=O)[C@@]1(Cc2ccc(OC)cc2)[C@H]2c3cc(C(=O)N(C)C)n(CCN4CNCC4=O)c3C[C@H]2CN1C(=O)c1ccccc1`, for which, in test [1], the Potency was 20 µM (active). Besides, the Potency entry in test [2] and in test [3] was “inactive” throughout.

For `COC(=O)[C@@]1(Cc2ccc(F)cc2)[C@H]2c3cc(C(=O)N4CCCC4)n(CCCNc4ncc(C(F)(F)F)cc4Cl)c3C[C@H]2CN1C(=O)c1ccccc1`, the Potency result in test [1], in test [2], in test [3] and in test [6] was “inactive” throughout. Besides, the figures for the Potency in test [4] and in test [5] were 3.16 µM (active) and 2.51 µM (active), respectively.

In the case of `CCC[C@@H]1C[C@@]1(CCC)C(NC(=O)c1ccc(-c2ccccc2)cc1)c1cccc(Cl)c1` (some centres not stated), the Potency entry in test [1], in test [2] and in test [3] was “inactive” throughout.

Consider `C[C@@]1(C(NC(=O)c2ccccc2)c2ccc(-c3ccccc3)cc2)C[C@H]1C1CCCCC1` (some centres not stated), for which the Potency entry in test [1], in test [2] and in test [3] was “inactive” throughout.

With `C[C@@H](C(=O)Nc1ccc2ccccc2c1)[C@H]1C[C@]1(C)[C@H](NC(=O)c1cnccn1)c1ccccc1`, the figures for the Potency in test [1], in test [4] and in test [5] were 25.1 µM (active), 5.01 µM (active) and 0.631 µM (active), respectively. Besides, the Potency result in test [2], in test [3] and in test [6] was “inactive” throughout.

For `COC(=O)[C@@]1(Cc2ccccc2)[C@H]2c3cc(C(=O)N(C)C)n(CCN4CNCC4=O)c3C[C@H]2CN1C(=O)c1ccccc1`, the Potency in test [1] was 5.01 µM (active). Further, the Potency result in test [2] and in test [3] was “inactive” in each case.

`COC(=O)[C@@]1(Cc2ccc(F)cc2)[C@H]2c3cc(C(=O)N(C)C)n(CCc4c[nH]c5ccc(OC)cc45)c3C[C@H]2CN1C(=O)c1ccccc1`: the Potency in test [1] is 12.6 µM (active). Also, the Potency result in test [2] and in test [3] was “inactive” each time.

Consider `CCC#CCOCC(=S)Nc1ccccc1`, for which the Potency in test [1] was 15.8 µM (active). In addition, the Potency result in test [2] and in test [3] was “inactive” throughout.

On to `CC1(C)S[C@@H]2[C@@H](NC(=O)[C@@H](N)c3ccccc3)C(=O)N2[C@H]1C(=O)O`, for which the Potency result in test [1], in test [2] and in test [3] was “inactive” throughout.

Regarding `C[C@@H](C(=O)Nc1ccc2ccccc2c1)[C@H]1C[C@]1(C)[C@H](NP(=O)(c1ccccc1)c1ccccc1)c1ccccc1`, the Potency in test [1] is 10 µM (active); in test [4] it was 3.16 µM (active); in test [5], 2 µM (active); in test [7] it was 794 nM (active). Further, the Potency entry in test [2], in test [3] and in test [6] was “inactive” throughout.

With `O=C(N[C@@H](c1ccccc1)[C@@H]1C[C@H]1C(=O)O)OCc1ccccc1`, the Potency in test [1] is 20 µM (active). Also, the Potency entry in test [2] and in test [3] was “inactive” each time.

For the compound `COC(=O)[C@@]1(Cc2ccccc2)[C@H]2c3cc(C(=O)N4CCCC4)n(Cc4ccsc4Br)c3C[C@H]2CN1C(=O)c1ccccc1`, the Potency entry in test [1], in test [2], in test [3] and in test [6] was “inactive” in each case. Also, the Potency in test [4] was 2 µM (active); in test [5], 3.98 µM (active).

Turning to `COC(=O)[C@@]1(Cc2ccc(F)cc2)[C@H]2c3cc(C(=O)N(C)C)n(Cc4cccc5ccccc45)c3C[C@H]2CN1C(=O)c1ccccc1`, the Potency in test [1] was 6.31 µM (active). The Potency entry in test [2] and in test [3] was “inactive” each time.

`CC1=C(\C=C/C(C)=C/C=C\C(C)=C\CO)C(C)(C)CCC1`: the Potency entry in test [1], in test [2], in test [3], in test [4], in test [7] and in test [8] was “inactive” each time.

Take `COc1ccc(COC2OC[C@]3(C)[C@H]4C5=C(CN3C(=O)OC(C)(C)C)[C@H](C)C(CO)C(CO)C5CC[C@@H]24)cc1` (some centres not stated): the Potency entry in test [1], in test [2], in test [3] and in test [6] was “inactive” each time. For the same compound, the Potency in test [5] was 7.94 µM (active).

As for `COC(=O)[C@@]1(Cc2ccc(OC)cc2)[C@H]2c3cc(C(=O)N4CCCC4)n(Cc4cc(F)cc5c4OCOC5)c3C[C@H]2CN1C(=O)c1ccccc1`, the Potency entry in test [1], in test [2], in test [3] and in test [6] was “inactive” in each case. Moreover, the Potency in test [4] was 6.31 µM (active); in test [5], 2.51 µM (active); in test [8], 7.94 µM (active).

`COC(=O)[C@@]1(Cc2ccccc2)[C@H]2c3cc(C(=O)N4CCCC4)n(Cc4c(CO)[nH]cc(C)c4=O)c3C[C@H]2CN1C(=O)c1ccccc1`: the Potency was 5.01 µM (active) in test [1] and 2.51 µM (active) in test [5]. In addition, the Potency entry in test [2], in test [3] and in test [6] was “inactive” each time.

On to `CC(C)C[C@@H](CC(=O)N[C@@H](CCC(=O)O)CC(=O)O)NC(=O)[C@@H]1CNCC[C@H]1NC(=O)C[C@H](CCCN)NC(=O)C[C@H](Cc1c[nH]c2ccccc12)NC(=O)[C@@H]1CNCC[C@H]1N`, for which the Potency result in test [1], in test [2], in test [3], in test [4] and in test [7] was “inactive” in each case.

`COC(=O)[C@@]1(Cc2ccccc2)[C@H]2c3cc(C(=O)N4CCCC4)n(Cc4cccc5ccccc45)c3C[C@H]2CN1C(=O)c1ccccc1`: the Potency in test [1] is 15.8 µM (active); in test [4], 0.251 µM (active); in test [5], 1.58 µM (active); in test [8], 2.51 µM (active). Also, the Potency result in test [2], in test [3] and in test [6] was “inactive” in each case.

For the compound `C[C@@H](C(=O)Nc1ccc2ccccc2c1)[C@@H]1C[C@@]1(C)[C@@H](N)c1ccccc1`, the figures for the Potency in test [1] and in test [5] were 15.8 µM (active) and 7.94 µM (active), respectively. In addition, the Potency result in test [2], in test [3] and in test [6] was “inactive” throughout.

On to `COC(=O)[C@@]1(Cc2ccc(F)cc2)[C@H]2c3cc(C(=O)N4CCCC4)n(CCc4c[nH]c5ccccc45)c3C[C@H]2CN1C(=O)c1ccccc1`, for which the Potency result in test [1], in test [2], in test [3] and in test [6] was “inactive” each time. Further, the Potency in test [4] was 2.51 µM (active).

With `COC(=O)[C@@]1(Cc2ccc(F)cc2)[C@H]2c3cc(C(=O)N4CCCC4)n(Cc4ccccn4)c3C[C@H]2CN1C(=O)c1ccccc1`, the Potency in test [1] was 20 µM (active); in test [4], 2 µM (active). Further, the Potency result in test [2], in test [3] and in test [6] was “inactive” in each case.
